# Assay outcomes as filed in PubChem.
# Shown are actives, neighbours in structure and some others; about 5.2% of the full set was active somewhere.
# Sfp inh: blocks B. subtilis Sfp PPTase activity. Q9F4F7. Biochemical Sfp PPTase activity, qHTS. Potency, µM, for the others: largest response in the series, negative = inhibition, actives largely listed as inhibitors. 310,000 compounds, 3.5% hits. AID 1490;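 also: the enzyme is Sfp with the accession as filed and its product quenches rhodamine fluorescence; 0% = enzyme reaction without inhibitor and -100% = no enzyme wells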
#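 Sfp 15 nM + cpd, 15 min RT; start w/ rhodamine-CoA 5 uM, BHQ-2-YbbR 12.5 uM (final); 50 mM Hepes pH 7.6, 10 mM MgCl2, 0.01% NP-40, 0.01% BSA; read 525/598 nm at 0 and 30 min.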
# VDR inhibitor: vitamin D3 receptor (human) inhibition. P11473. VDR-SRC2-3 peptide fluorescence polarization, 2 h. Potency, µM, inactives show max response, negative = inhibition, usual class: inhibitors. 400,000 compounds, 0.93% hits
#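 Reagent solutions, kept cold and dark, are dispensed first; compounds are then pinned in at 23 nl, plates briefly spun, and incubated 2 h at ambient temperature. Inhibition of VDR–SRC2-3 peptide binding is read by fluorescence polarization.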
# rTrxR1 inhibitor: rat TrxR1 inhibition | O89049 | recombinant rTrxR1, NADPH fluorescence consumption, selenite substrate | Potency, µM (series often up to 114 µM), without a hit: at the highest dose activity change, negative = inhibition, usual class: inhibitors | 390,000 compounds, 1% hits | AID 588453; also: nearly all actives have a fitted effect of over 65% in size
#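 Rat TrxR1 (90 nM in the dispensed reagent) was pre-reduced with 400 uM NADPH for 5 min at room temperature, then incubated with compound for 15 min. After 400 uM selenite was added, NADPH fluorescence (Ex 340/Em 450 nm) was followed for 8 min.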
# IDH1 R132H inh: inhibitors of human mutant IDH1 R132H; Potency, µM (series often up to 76.6 µM), for the others: at the highest dose activity change, negative = inhibition, usual class: inhibitors; IDH1-R132H enzyme, NADPH consumption, diaphorase/resazurin fluorescence; 390,000 compounds, 0.093% hits; O75874; also: nearly all actives have a fitted effect of over 65% in size
# Target sequence (O75874 whole entry R132H, stated change not applied): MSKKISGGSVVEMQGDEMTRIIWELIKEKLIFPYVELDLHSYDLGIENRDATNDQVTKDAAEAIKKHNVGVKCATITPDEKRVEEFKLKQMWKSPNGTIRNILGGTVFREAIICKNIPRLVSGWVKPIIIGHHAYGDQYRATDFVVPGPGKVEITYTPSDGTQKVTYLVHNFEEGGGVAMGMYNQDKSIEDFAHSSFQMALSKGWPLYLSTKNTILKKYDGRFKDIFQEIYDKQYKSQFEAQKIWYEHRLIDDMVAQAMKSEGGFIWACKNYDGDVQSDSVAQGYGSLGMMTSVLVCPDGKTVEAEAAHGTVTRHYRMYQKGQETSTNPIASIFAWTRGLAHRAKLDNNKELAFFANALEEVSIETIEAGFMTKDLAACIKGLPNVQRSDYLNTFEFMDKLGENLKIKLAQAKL
#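 IDH1-R132H (0.5 ug/mL) preincubated 30 min with compound, then NADPH (0.016 mM) and alpha-KG (2 mM) added; 80 min at RT, pH 7.5. Remaining NADPH coupled via diaphorase/resazurin to fluorescence (540/590 nm); concentration-response curves normalized to no-enzyme control.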
# PLK1 PBD inh: inhibitors of human PLK1 polo-box domain binding | Plk1 PBD binding of FITC phosphopeptide, fluorescence polarization | Potency, µM, inactives show max response, negative = inhibition, most hits filed as inhibitors | 360,000 compounds, 2.8% hits; also: series mostly up to about 57 µM; nearly all actives have a fitted effect of over 65% in size
# TrxR1 substrate: is turned over as a substrate by rat TrxR1. O89049. purified TrxR1 substrate turnover, NADPH consumption readout. Potency, µM (doses to about 114 µM), without a hit: at the highest dose activity change, negative = substrate turnover. 390,000 compounds, 0.01% hits. AID 588456; also: nearly all actives have a fitted effect of over 50% in size
#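 Rat TrxR1, dispensed at 90 nM, was prereduced with 400 uM NADPH (final) for 5 min at ~22 deg C, then incubated with compound 15 min before 400 uM selenite. A first-read NADPH fluorescence drop versus no-compound background flagged substrates.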
# * marks the source's active call; other numbers are inactive results; ? = inconclusive; . = no result shown; [ ] = remark or other dose. Calls follow the shape of the dose curve; as a rule, active = well fitted curve in the direction sought with a large enough effect; inconclusive = small, poorly fitted or top-dose-only effect, or another doubt; inactive = no such curve, though single readings can be large; an effect the other way counts as inactive or inconclusive. Unless noted, % is scaled to controls: 0 for no effect and ±100 for the full control effect; potency is read from the fitted curve at half-maximal effect.
SMILES,Sfp inh,VDR inhibitor,rTrxR1 inhibitor,IDH1 R132H inh,PLK1 PBD inh,TrxR1 substrate
O=S(=O)(NCCc1csc2nc(-c3ccc(Cl)cc3)nn12)c1cccs1,.,10%,18%[57.1 µM],-10%,.,0%[57.1 µM]
CCOc1ccc(N2C(=O)CC(Sc3nnnn3-c3ccccc3)C2=O)cc1 (configuration not stated),16µM*,2%,-9%[57.1 µM],-5%,-1%,-1%[57.1 µM]
O=C1C(=O)N(CCN2CCOCC2)C(c2ccccn2)/C1=C(/O)c1ccccc1 (configuration not stated),56µM*,-19%,18µM*,9%,-12%,-5%
Cc1ccc2c(c1)c1c(c(=O)n(Cc3ccccc3)c(=O)n1CC(=O)NCc1ccccc1Cl)n2C,.,-4%,28%,-4%,.,10%
COc1ccc(-c2nc(SCC(=O)NC3CCCC3)c(-c3ccccc3)[nH]2)cc1OC,.,-6%,4%,-10%,.,-7%
O=C(/C=C/c1ccccc1O)c1ccc(Cl)cc1,-15%,35µM*,?,16%,-26%,-4%
CCn1c2ccccc2c2cc(CN3CCN(C(=O)c4ccco4)CC3)ccc21,56µM*,-9%,8%[57.1 µM],1%,-3%,-6%[57.1 µM]
C#CCOc1ccc(/C=C2/C(=O)N(c3cccc(C(=O)O)c3)N=C2C)cc1OC,?,?,-7%,-7%,1.9µM*,-3%
Cc1ccc(SSc2cc(C)ccc2N)c(N)c1,.,6.3µM*,84%[57.1 µM],?,0.34µM*,-4%[57.1 µM]
COC(=O)C1=C(C)NC(=O)/C1=C\N(C)C,-4%,-11%,16µM*,-3%,-17%,0%[57.1 µM]
Cc1ccc(-n2c(SCC(=O)NCc3ccco3)nc3nc4c(cc3c2=O)COC(C)(C)C4)cc1,25µM*,-13%,-40%,6%,-13%,-1%
O=C(NCC(c1ccc2c(c1)OCO2)N1CCOCC1)c1ccccc1F (configuration not stated),.,5%,3%[57.1 µM],38%,.,-3%[57.1 µM]
O=C1C=CC(=O)N1Cc1ccncc1,.,-12%,?,-1%,-12%,5%
CN(C)C(=O)c1ccc(-c2nc(N(C)Cc3ccco3)c3ccccc3n2)cc1,-9%,?,.,.,.,.
CC(C)C(=O)N1CCC(n2nccc2NC(=O)CCOc2ccccc2)CC1,12%,11%,21%,0%,-5%,2%
CCc1ccc(-n2c(CSc3nnnn3-c3ccccc3)nc3ccccc3c2=O)cc1,6%,-21%,19%[57.1 µM],-4%,6µM*,-1%[57.1 µM]
Cc1cc(N/N=C/c2ccco2)c2ccccc2n1,13%,?,22%,-9%,24µM*,21%
CC(C)n1c(=O)c2ccccc2n1S(C)(=O)=O,.,.,.,.,2%,.
C=CCNC(=O)/C=C/c1cccs1,12%,16%,16%[57.1 µM],12%,-1%,-8%
COc1ccc(CCNC(=O)CCc2c(C)c3cc4c(C)coc4c(C)c3oc2=O)cc1OC,.,9%,12%,-10%,.,1%
Nc1[nH]nc2nc3ccccc3nc12,9%,-1%,.,.,.,.
Cc1ccc(C)c(N(CC(=O)NCCSCc2ccco2)S(C)(=O)=O)c1,20µM*,0%,?,-3%,-16%,3%
CSc1ccccc1NC(=O)CN(C)Cc1ccc(Br)cc1,-12%,-21%,-8%,5%,-7%,6%[57.1 µM]
Cc1cccc(C)c1-n1nnnc1C1(C)CCC(=O)N1CCCn1ccnc1 (configuration not stated),.,.,.,.,-13%,.
Cn1cc(C(=O)[C@@H]2CCc3[nH]cnc3C2)c2ccccc21,-15%,0%,.,.,.,.
SMILES,Sfp inh,VDR inhibitor,rTrxR1 inhibitor,IDH1 R132H inh,PLK1 PBD inh,TrxR1 substrate
O=C(Cn1cc(F)c(=O)[nH]c1=O)NCCO,-10%,-3%,8%,-7%,5.3µM*,-4%
CC(SC(C)C(=O)NN=Cc1cccc(F)c1)C(=O)NN=Cc1cccc(F)c1 (configuration not stated),.,3%,8%[57.1 µM],1%,4%,7%[57.1 µM]
Cc1ccc(S(=O)(=O)Oc2ccc(/C=N/N=C3/NC(=O)C(CC(=O)O)S3)cc2)cc1 (configuration not stated),21%,11%,3%,-5%,-22%,-9%
COc1ccc(Nc2nn(-c3ccc(OC(F)(F)F)cc3)nc2C(C)=O)cc1,.,11%,16%,6%,.,0%
Cc1ccc(S(=O)(=O)N2[C@@H](c3ccc(Cl)cc3)C(C(=O)O)=CC[C@H]2c2cccc(Cl)c2)cc1,.,-17%,7%[57.1 µM],-10%,24µM*,8%[57.1 µM]
COC(=O)c1ccccc1NC(=S)NC(=O)c1ccc(C)cc1,-26%,?,40µM*,3%,?,-9%
CC1CCN(CC[S-])CC1.O.O.[Cl][Pt],.,.,1.4µM*,.,.,-7%
NC(=O)c1cc2ccccc2oc1=NCc1ccccc1,-19%,-3%,-3%[57.1 µM],6%,-7%,-2%[57.1 µM]
Cc1cc(C)cc(N(CC(=O)O)S(=O)(=O)c2c(C)noc2C)c1,25%,3%,19%,-1%,-9%,7%
O=C(c1ccoc1)N1CCC2(CC1)Oc1ccc(F)cc1C(=O)C21CC(c2ccc(Cl)cc2)=NO1 (configuration not stated),6%,?,71µM*,8%,-10%,-10%
O=c1cc(CO)oc(C(Nc2ccccn2)c2ccccc2F)c1O (configuration not stated),.,?,?,5%,?,2%
CC(=O)N1N=C(c2ccncc2)CC1c1ccccc1O (configuration not stated),11%,14%,17%[57.1 µM],0%,-13%,9%
CCc1ccc(NC(=O)Cn2nc(C(F)(F)F)c3c2CCC3)cc1,6%,-9%,5%[57.1 µM],6%,0%,4%[57.1 µM]
Cc1cc(NC(=O)CCC(=O)N(c2ccccc2)C(C(=O)NC2CCCC2)c2ccccc2)no1 (configuration not stated),29%,14%,24%[57.1 µM],-23%,-3%,14%
O=C(C[n+]1c(Cl)ccc2ccccc21)c1ccc2ccccc2c1,.,.,-18%,.,.,-4%
CCC(=O)Nc1ccc(OC)cc1OC,4%,?,-2%,1%,6.7µM*,-6%
COc1ccc(-n2nc3c(c2NC(=O)COc2cccc(OC)c2)CS(=O)(=O)C3)cc1,50µM*,-24%,-11%,10%,-7%,1%
COC(=O)CC1C2(C)CC34OC5(C)O[C@@]6(C7/C(=C(/OC)C(C)C)C(=O)OC(c8ccoc8)[C@@]7(C)C(OC(=O)C(C)C)C(OC)[C@]6(O5)[C@@]13C)C(OC)[C@]4(OC)C2OC(C)=O (some centres not stated),-7%,-21%,.,.,.,.
O=[N+]([O-])c1ccc(-c2csc3[n+]2CCS3)cc1,11µM*,?,9%,0%,-27%,-3%
O=C1OC2(c3cc(I)c(O)c(I)c3Oc3c2cc(I)c(O)c3I)c2c(Cl)c(Cl)c(Cl)c(Cl)c21,?,5µM*,.,.,.,.
CC1=NN(C(N)=S)C(=O)C1N=Nc1c(Br)cc(Br)cc1Br (configuration not stated),-17%,?,?,-8%,24µM*,-13%
